Source: PubChem BioAssay
This is a sample that favours compounds with a hit; in the whole collection about 4.7% have one here.
TWEAK-Fn14 inh: inhibitors of TWEAK-Fn14 signaling, primary screen, luciferase reporter cells, uHTS. 360,000 compounds, 2% hits. AID 1159606, 2016. inhibition, % at 10 µM. TWEAK-stimulated Fn14 reporter cells, luciferase luminescence, 8 h; in the data active means inhibition above about 50%
HSF-1 act: HSF-1 activators, primary screen, NIH3T3-HGL cells, MG132 stress, luminescence, single point | NIH3T3-HGL HSF-1 luciferase reporter, 8 h; 100% = twice DMSO control signal | activation, % at 9 µM | 300,000 compounds, 1.7% hits | AID 504408, 2011;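 active means mean replicate activation of at least 50% with a set share of replicates each reaching 50%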;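 further: 0% = median of the neutral control wells and 100% = twice that signal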
HSP90 inh: HSP90 inhibitors, primary screen, cell lysate, luminescence | AID 1789, 2009 | Rabbit reticulocyte lysate, luciferase refolding luminescence, 3 h | inhibition, % at 5.6 µM | 290,000 compounds, 0.91% hits | Heat shock protein HSP 90 (rabbit reticulocyte lysate; luciferase refolding);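 active means inhibition above the screen-wide mean plus 3 SD, computed separately per campaign, cut at about 16% in these data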;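 further: 0% = DMSO wells and 100% = 60 µM geldanamycin wells; inhibitors lower the luminescence because luciferase stays unfolded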
HSF1 inhib: HSF1 inhibitors in luciferase reporter cells, primary screen, cell-based, NIH3T3, luminescence; NIH3T3-HGL HSE-luciferase, MG132-induced, luminescence 8 h; hits give low values; activity change, negative = inhibition, % at 7.5 µM (by protocol); 300,000 compounds, 0.77% hits;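 active means more than half of replicate wells show activity change below -50%, luminescence cut by over half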;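 further: luciferase reports HSF-1 transcriptional activity via heat shock element; 0% = median of DMSO wells and -100% = zero luminescence signal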
EBV LMP1 NFkB: EBV LMP1-driven NF-kappaB luciferase reporter inhibitors, primary screen, cell-based, luminescence, single point; LMP1-induced NF-kappaB luciferase reporter cells; inhibition, % at 12.5 µM; 350,000 compounds, 0.69% hits; in the data active means inhibition above about 41%;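 further: 0% = neutral control wells and 100% = reference inhibitor control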
TROY NFkB inh: inhibitors of TROY-driven NF-kB signaling, primary screen, Q293 LMP1-TROYcd cells, NF-kB luciferase, uHTS. Q293 LMP1-TROYcd NF-kB luciferase reporter, 4 h. inhibition, % at 10 µM. 360,000 compounds, 0.98% hits;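 active means compounds whose plate-normalised and pattern-corrected inhibition of the luciferase reporter signal at the single screening dose is 50% or more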
HSP90 inh confirm: HSP90 inhibitors, confirmation, cell lysate, luminescence. shares compounds with HSP90 inh. rabbit reticulocyte lysate, luciferase refolding luminescence, 3 h. inhibition, % at 5.9 µM. 2,300 compounds, 64% hits; in the data active means inhibition above about 18%;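 further: 0% = vehicle wells and 100% = reference inhibitor wells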
FLuc counter: firefly luciferase inhibitors, HSP90 counter-screen, confirmation, artefact control for HSP90 inhibitor project, biochemical, luminescence, triplicate; shares compounds with HSP90 inh; purified native firefly luciferase; inhibition, % at 5.9 µM; 2,300 compounds, 48% hits; AID 1847, 2009;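 active means inhibition above the mean inhibition of all tested sample wells plus 3 SD, cut at about 10% in these data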;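 further: 0% = DMSO with luciferase and 100% = wells lacking luciferase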
Target sequence (P08659 whole entry, looked up): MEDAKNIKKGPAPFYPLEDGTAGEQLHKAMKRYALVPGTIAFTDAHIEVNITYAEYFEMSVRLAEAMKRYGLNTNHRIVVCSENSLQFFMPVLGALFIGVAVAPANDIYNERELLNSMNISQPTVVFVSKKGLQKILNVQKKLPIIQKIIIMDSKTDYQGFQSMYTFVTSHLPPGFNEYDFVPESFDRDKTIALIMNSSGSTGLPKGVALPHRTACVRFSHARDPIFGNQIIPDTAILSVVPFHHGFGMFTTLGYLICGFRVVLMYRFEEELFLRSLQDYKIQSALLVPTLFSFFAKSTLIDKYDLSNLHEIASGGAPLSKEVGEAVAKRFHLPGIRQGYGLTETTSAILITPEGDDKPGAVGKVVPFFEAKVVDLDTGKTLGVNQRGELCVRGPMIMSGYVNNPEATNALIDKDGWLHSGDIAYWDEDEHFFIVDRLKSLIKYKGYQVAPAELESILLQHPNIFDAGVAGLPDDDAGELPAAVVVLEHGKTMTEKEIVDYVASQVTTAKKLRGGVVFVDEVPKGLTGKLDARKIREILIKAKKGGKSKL
Active calls of the source: *; x = no result shown.

SMILES	TWEAK-Fn14 inh	HSF-1 act	HSP90 inh	HSF1 inhib	EBV LMP1 NFkB	TROY NFkB inh	HSP90 inh confirm	FLuc counter
O=C1C(Nc2ccc(O)cc2)=C/C(=N/S(=O)(=O)c2cccs2)c2ccccc21	94.6*	-94.0	72.9*	-92.9*	96.1*	58.5*	91.4*	2.7
C/C(=C\c1ccccc1)C(=O)Nc1ccc(Cl)cn1	28.5	39.9	17.8*	44.5	-37.9	-25.8	25.4*	21.1*
CC1(C(=O)NS(=O)(=O)c2cccs2)CCN1C(=O)Cc1ccc(Cl)cc1Cl (stereo not given)	12.9	x	x	x	x	1.0	x	x
COc1ccc(-c2sc3cc(OC)c(OC)cc3c2C#CC2(O)CCCCC2)cc1	-19.1	x	x	x	-11.7	4.9	x	x
O=C(Nc1ncccc1O)c1ccc(OCC2CCCO2)cc1 (stereo not given)	39.0	11.1	23.9*	2.0	76.5*	0.3	43.6*	19.8*
Cc1ccccc1OCCN1C(=O)c2ccccc2C1=O	-29.7	20.4	-3.0	16.9	-14.3	-42.7	x	x
C[C@@H]1CN([C@@H](C)CO)C(=O)CCCn2nncc2CO[C@@H]1CN(C)C(=O)Cc1ccccc1	-4.8	x	x	x	3.5	-2.6	x	x
Clc1ncccc1-c1nnn(-c2ccccc2)n1	20.4	9.4	20.8*	11.0	-14.5	-28.7	17.2*	2.7
COC(=O)C1CCN(C(=O)CSc2ccccc2)CC1	6.5	15.1	1.1	2.5	3.5	-2.8	x	x
O=C(Nc1ccc(NC(=O)c2ccccc2F)cn1)c1ccco1	52.7*	-6.3	28.2*	-1.8	23.0	22.6	51.8*	35.7*
COC(=O)c1ccc2nc(C3CCCCC3)c(Cc3cccc(Cl)c3)n2c1	8.6	x	x	x	x	-4.3	x	x
O=C(NCc1cccc(C(F)(F)F)c1)c1ccc2sc([C@H]3C[C@H](O)[C@@H](CO)O3)nc2c1	8.4	x	x	x	x	4.6	x	x
O=C(Oc1ccc2ccc(=O)oc2c1)c1ccc([N+](=O)[O-])cc1	2.8	-8.5	1.2	-0.5	-16.4	11.8	x	x
COc1ccc(C)cc1S(=O)(=O)N1CCCC(C(=O)N2CCN(c3ccccc3)CC2)C1 (stereo not given)	6.2	17.4	22.5*	4.1	0.4	13.3	3.2	-2.2
Cc1ccc(/C=C/c2nc3ccccc3s2)s1	86.4*	-76.2	46.4*	-74.7*	42.9*	76.4*	80.2*	74.1*
COc1ccc(C(=O)Nc2nc3ccccc3s2)cc1	97.9*	-16.9	36.6*	-16.8	12.7	49.4	72.7*	66.8*
CCOC(=O)[C@]12CCCC=C1N(Cc1ccco1)C(=O)[C@H](CC(=O)NCc1cccc(C(F)(F)F)c1)C2	10.7	x	x	x	x	-12.9	x	x
Cc1cccnc1C1=NOC(Cc2ccccc2)C(=O)N1Cc1ccc2c(c1)OCO2 (stereo not given)	-11.4	x	x	x	x	-13.8	x	x
Nc1ccc(-c2nc3ccc(C(=O)O)cc3s2)cc1	96.7*	-49.5	99.6*	-41.4	78.1*	20.6	100.8*	91.9*
O=C(COC(=O)c1cnccn1)c1ccc([N+](=O)[O-])cc1	11.3	4.7	38.2*	-2.2	8.4	1.9	1.1	-23.5
COCC(C)N=C1NN=C(c2cc(C)n(Cc3ccccc3Cl)c2C)CS1 (stereo not given)	45.4	-16.1	34.2*	-4.9	-4.8	38.5	64.7*	54.8*
COc1ccc(-c2cc3nc(C)cc(N)n3n2)cc1	60.2*	43.0	42.0*	27.6	39.5	10.0	61.1*	41.1*
Cc1ccc(C(=O)N/C(=C\c2sccc2C)C(=O)NCc2ccco2)cc1	2.1	8.0	25.4*	-8.6	4.3	-19.3	-3.7	-1.5
